These results are taken from PubChem BioAssay.

Several values for one entry are separate records, joined by “and”; a condition that tells them apart may be missing. Equal entries are not always repeated. For part of these data: Potency and affinity values are given separately. Activity calls are given as the source filed them. Rule as the data show it, unless noted: active = parasite load remaining mostly below about 12% (no sharp cut-off); inactive = mostly above about 10%.

The nature of assay [1]: blockers of polyQ-driven CASP3 activation – cell-based (AID 1583). The following applies: polyglutamine-induced caspase-3 activation, cell assay; stronger effect = higher value;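 tested at 10 µM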.
Assay [2] in a line: yeast 75Q aggregation reduction – 75Q-TubU reporter (AID 1593). The following applies: Yeast 75Q polyglutamine aggregation reporter.
Assay [3] is described as follows: restoration of touch response, mutant HTT neurons – whole organism, C. elegans mechanosensory neurons, N-terminal huntingtin (AID 1599). The following applies: C. elegans polyQ-huntingtin mechanosensory neurons, stronger effect = higher value.
Assay [4] in a line: blockers of cytochrome c efflux from mitochondria – biochemical, purified mitochondria (AID 1603).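 Also: mouse liver mitochondria challenged with calcium chloride; signal normalized to the plate average as 100%.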 The following applies: stronger effect = lower value.
Assay [5] can be described thus: polyglutamine aggregate formation blockers (AID 1604). The following applies: polyglutamine-induced protein aggregation inhibition assay; stronger effect = higher value; tested at 2.5 µM.
The nature of assay [6]: glutamate transport activators, MN-1 cells, MN-1 cell line (AID 1612).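 Also: tested at 1 µM final; 0% = mean of DMSO vehicle wells on each plate; positive means more glutamate uptake than control and negative means less.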 The following applies: MN-1 motor neuron cells, stronger effect = higher value.
A short description of assay [7]: 75Q-TubH aggregate inhibition, S. cerevisiae, yeast (AID 1616). The conditions noted are these: S. cerevisiae 75Q-TubH polyglutamine aggregation suppression; stronger effect = higher value.
The nature of assay [8]: P. berghei load reduction in hepatocytes – cell-based, HepG2, luciferase luminescence, HepG2 viability, primary screen (AID 624349).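 Also: 100% = mean of DMSO negative control wells on the same plate.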 The conditions noted are these: P. berghei liver stage in HepG2, luciferase luminescence, concentration not given here; parasite load remaining: stronger effect = lower value; viability: measured here: HepG2 viability without parasites.
A short description of assay [9]: EMT-state selective cytotoxicity in co-culture – imaging, PC-3E GFP, TEM4-18 mCherry, primary screen (AID 1345086;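 active = compounds killing one labelled cell type while sparing the other, by normalised counts and ratio limits, not self-fluorescent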;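 as to all read-outs here: cells exposed to compound for 72 h before imaging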;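 as to red/green cell ratio (normalised): normalised mesenchymal count divided by normalised epithelial count so high means epithelial killing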). The following applies: PC-3E GFP / TEM4-18 mCherry co-culture, imaging cell counts, at 1 µM; for red/green cell ratio (normalised): actives lie on both sides.
Assay [10] concerns Aerobactin synthetase IucA (Klebsiella pneumoniae hvKP1). Nature of the assay: IucA enzyme inhibition, primary screen, biochemical, Spectrum library (AID 1346200; call rule not given here;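 also: 100% = wells without compound and 0% = wells lacking enzyme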). The conditions noted are these: malachite green pyrophosphate, A620, at 8 µM, stronger effect = lower value.
Assay [11] in a line: viability loss with induced miR-34 in A549 – imaging, A549 dox-inducible miR-34, nuclei and caspase counts, primary screen (AID 1347080;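 active = compounds whose cell count with miR-34 switched on is under 0.7 times the count with it off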). The following applies: A549 miR-34 inducible, Hoechst nuclei count, 48 h.
For assay [12], the target named is Mitogen-activated protein kinase 7 (Homo sapiens) (UniProt Q13164). Nature of the assay: Gal4-ERK5 driven luciferase induction – cell-based, HTS, primary screen (AID 1508626;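 active = luciferase signal above three times the same-plate solvent-only control wells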;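 also: luciferase driven by Gal4-ERK5 fusion binding five Gal4 sites before minimal TATA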). The following applies: HeLa Gal4-ERK5 transactivation, 18 h, at 5 µM, stronger effect = higher value.
Setting [13] is: measured here: epithelial PC-3E GFP cell survival.
Where [14] appears, read: measured here: mesenchymal TEM4-18 mCherry cell survival.
[15] abbreviates: measured here: relative caspase fold change +Dox/-Dox.
The mark [16] stands for this setting: measured here: total cells with miR-34 induction, stronger effect = lower value.
Where [17] appears, read: measured here: total cells without miR-34 induction.

Chain of Mitogen-activated protein kinase 7 (Homo sapiens) (Q13164 whole entry, looked up, the tested form may be a part): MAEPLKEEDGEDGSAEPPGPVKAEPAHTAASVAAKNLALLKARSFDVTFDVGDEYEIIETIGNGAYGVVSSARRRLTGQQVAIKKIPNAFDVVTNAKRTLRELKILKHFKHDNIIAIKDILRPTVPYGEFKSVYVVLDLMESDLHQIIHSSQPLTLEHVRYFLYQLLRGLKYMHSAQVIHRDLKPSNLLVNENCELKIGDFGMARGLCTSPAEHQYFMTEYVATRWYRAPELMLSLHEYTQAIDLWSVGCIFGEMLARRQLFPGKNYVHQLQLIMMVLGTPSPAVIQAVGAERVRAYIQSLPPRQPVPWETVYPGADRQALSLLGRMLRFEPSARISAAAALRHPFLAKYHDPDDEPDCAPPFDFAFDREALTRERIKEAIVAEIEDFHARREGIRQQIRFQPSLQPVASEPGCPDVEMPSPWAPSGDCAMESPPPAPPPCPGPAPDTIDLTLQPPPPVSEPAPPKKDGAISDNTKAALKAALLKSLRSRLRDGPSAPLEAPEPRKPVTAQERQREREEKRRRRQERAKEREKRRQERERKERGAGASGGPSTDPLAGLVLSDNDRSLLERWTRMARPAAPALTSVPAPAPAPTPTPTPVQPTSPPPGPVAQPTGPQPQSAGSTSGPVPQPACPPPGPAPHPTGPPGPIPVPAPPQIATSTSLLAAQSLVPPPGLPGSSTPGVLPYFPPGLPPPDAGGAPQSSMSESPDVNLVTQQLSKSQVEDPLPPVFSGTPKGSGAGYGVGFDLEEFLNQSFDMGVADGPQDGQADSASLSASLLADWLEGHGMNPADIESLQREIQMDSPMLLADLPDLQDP

For `C=C[C@H]1CN2CC[C@H]1C[C@@H]2[C@H](O)c1ccnc2ccccc12`, the inhibition (usually the drop in the measured response relative to a control, in per cent) in assay [1] was 15.4%. In assay [2], the score came out at 1.55. The compound further returned a rescue above control in assay [3] of 3.43. Moreover, in [4], the cytochrome c release ratio came out at 0.96. Also, in assay [5], the inhibition of aggregation is -10.6%. In addition, the glutamate uptake change in assay [6] turned out to be 4.38%. In assay [7], this compound displayed an aggregation suppression score of 1.26. The parasite load remaining in assay [8] is 84.2% (inactive) and 28.1% (inactive). Further, the viability (in general, a read-out of living cells in per cent, often relative to untreated cells) in assay [8] was 73.3% and 88.8%. The red/green cell ratio (normalised) in assay [9] was 1.26 (inactive). In addition, the normalised cell number was determined as 0.87 in assay [9] (setting [13]) and 1.1 in assay [9] (setting [14]). Also, the activity remaining in assay [10] is 125% (inactive). For the same compound, the fold change in assay [11] (stronger effect = lower value) was 0.93 (inactive); in [11] (setting [15]) it was 2.81. Also, the cell count turned out to be 12200 in assay [11] (setting [16]) and 13100 in assay [11] (setting [17]).

In the case of `CC(=O)O[C@@H]1CC2C(C)(C)C(=O)C=C[C@]2(C)C2CC[C@]3(C)C(=CC(=O)O[C@H]3c3ccoc3)[C@@]21C` (stereo partly drawn), in assay [9], the red/green cell ratio (normalised) is 1.01 (inactive). Also, the normalised cell number worked out at 0.98 in assay [9] (setting [13]) and 0.99 in assay [9] (setting [14]). For the same compound, in assay [10], the activity remaining is 123% (inactive).

For the compound `CC(CO)NC(=O)C1C=C2c3cccc4[nH]cc(c34)C[C@H]2N(C)C1` (stereo partly drawn), in [8], the parasite load remaining is 81.6% (inactive) and 59.7% (inactive). In addition, the viability in assay [8] was 72.8% and 111%. Also, the red/green cell ratio (normalised) in [9] is 1.15 (inactive). Besides, the normalised cell number in assay [9] (setting [13]) came out at 0.77; in [9] (setting [14]), 0.88. Also, the activity remaining in assay [10] was 98.2% (inactive). Also, the fold change in assay [11] (stronger effect = lower value) is 0.895 (inactive); in assay [11] (setting [15]), 3.49. Also, the cell count was found to be 11100 in [11] (setting [16]) and 12400 in assay [11] (setting [17]).

Regarding `C[C@H]1C[C@@H](O)[C@]2(O)[C@@]13CC(=O)OC[C@@]2(C)[C@](C)(O)C(=O)C3`, in assay [9], the red/green cell ratio (normalised) is 1.18 (inactive). Moreover, the normalised cell number in [9] (setting [13]) was 0.96; in [9] (setting [14]) it was 1.13. The activity remaining in [10] is 127% (inactive). Moreover, the luciferase signal in assay [12] was 188 AU (inactive).

As for `CN1C2C[C@H](OC(=O)[C@H](CO)c3ccccc3)C[C@H]1[C@@H](O)C2`, the red/green cell ratio (normalised) in assay [9] is 0.94 (inactive). The normalised cell number was 1.1 in [9] (setting [13]) and 1.03 in [9] (setting [14]). The activity remaining in assay [10] was 109% (inactive). The fold change in assay [11] (stronger effect = lower value) is 0.908 (inactive); in assay [11] (setting [15]), 0.859. Also, the cell count turned out to be 8730 in assay [11] (setting [16]) and 9620 in assay [11] (setting [17]).

Regarding `CCN1C[C@@]2(COC)C3[C@@H](OC)[C@H]4[C@@H]1[C@]3(C(OC)C[C@H]2O)C1C[C@@]2(O)[C@H](OC(=O)c3ccccc3)C1[C@]4(OC(C)=O)[C@@H](O)[C@@H]2OC` (stereo partly drawn), the inhibition in [1] is -1.76%. In addition, in assay [2], the score was 0.9. Also, the rescue above control in assay [3] was -1.73. For the same compound, the cytochrome c release ratio in assay [4] amounted to 0.91. In addition, the inhibition of aggregation in assay [5] came out at 65.4%. In addition, in assay [6], the glutamate uptake change is 9.78%. The same compound showed an aggregation suppression score in [7] of 1.1. Also, the parasite load remaining in assay [8] is 85.5% (inactive) and 32.5% (inactive). Further, the viability in assay [8] was 79.4% and 105%. For the same compound, the red/green cell ratio (normalised) in assay [9] was 1.07 (inactive). Moreover, the normalised cell number in assay [9] (setting [13]) worked out at 1.01; in assay [9] (setting [14]) it was 1.07. Besides, in [10], the activity remaining is 113% (inactive). For the same compound, the figures for the fold change in assay [11] (stronger effect = lower value) and in [11] (setting [15]) were 0.875 (inactive) and 3.63, respectively. In addition, the cell count turned out to be 11000 in assay [11] (setting [16]) and 12600 in assay [11] (setting [17]).

With `Oc1ccc2c3c1OC1[C@@H](O)CC[C@@]4(O)[C@@H](C2)N(CC2CCC2)CC[C@]314` (stereo partly drawn), the inhibition in assay [1] is -4.48%. Also, in assay [2], the score was found to be 1.45. In [3], this compound showed a rescue above control of -8.65. The cytochrome c release ratio in [4] came out at 0.87. The inhibition of aggregation in assay [5] is 52.2%. Moreover, the glutamate uptake change in assay [6] was -2.6%. In assay [7], this compound registered an aggregation suppression score of 1.67. Also, the parasite load remaining in assay [8] was 136% (inactive) and 45% (inactive). For the same compound, the viability in assay [8] is 75.1% and 93.8%. The red/green cell ratio (normalised) in [9] is 0.87 (inactive). For the same compound, the values for the normalised cell number in [9] (setting [13]) and in [9] (setting [14]) were 1.11 and 0.97, respectively. In assay [10], the activity remaining was 103% (inactive). Also, the figures for the fold change in assay [11] (stronger effect = lower value) and in assay [11] (setting [15]) were 0.892 (inactive) and 2.83, respectively. Further, the cell count came to 12000 in assay [11] (setting [16]) and 13500 in assay [11] (setting [17]).
